# Bioassay records (PubChem)
# Compounds with a hit are over-represented: about 17% of the library has one in this group of screens.
# TDP1 cell noCPT = qHTS for Inhibitors of human tyrosyl-DNA phosphodiesterase 1 (TDP1): qHTS in cells in absence of CPT | AID 686978, 2013 | 420,000 tested, 15% active | DT40 Tdp1-/- hTDP1 cells, no CPT, ATP luminescence, 48 h | Potency, µM (titrated, usually from 46.2 µM), for the others: at the highest dose activity change, negative = growth inhibition, actives largely listed as inhibitors; also: % is scaled to controls: 0 for no effect and ±100 for the full control effect; nearly all actives have a fitted effect of over 55% in size
#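 Cells were dispensed at 400 per well, compounds added by pin tool, plates incubated ≥48 hr at 37 °C, then CellTiter-Glo added for 30 min at room temperature before luminescence reading. Line: DT40 Tdp1-/- complemented with hTDP1; camptothecin omitted.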
# HepG2 tox = counter-screen for TGF-b inhibitors: cytotoxicity in HepG2 cells; HepG2 CAGA-GFP viability, ATP luminescence, 18 h; Potency, µM (highest dose often 46.1 µM), for inactives: top-dose activity change, negative = cytotoxicity, hits mostly cytotoxic; AID 588856; 410,000 tested, 0.76% active
#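 HepG2 CAGA-GFP cells (1000/well, DMEM with 1% FBS) received compound, then TGF-beta at 500 pg/mL final, and were incubated 18 hours at 37 degrees C. Viability was read by CellTiter-Glo luminescence. Media-only wells were set as complete cell-killing and DMSO as no toxicity.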
# S2 tox = cell viability loss in ATXN counter-screen. 400,000 tested, 0.49% active. S2 cells (HEK-293 line with an ATXN2-luciferase reporter) viability, CellTiter-Fluor protease fluorescence, 24 h. Potency, µM (titrated, usually from 56.7 µM), most hits filed as cytotoxic; also: nearly all actives have a fitted effect of over 40% in size
# ATXN2 expr inh = inhibitors of ATXN2 expression | HEK-293 ATXN2-luciferase reporter, luminescence, 24 h | 360,000 tested, 0.72% active | AID 1745845 | Potency, µM (top dose mostly 57 µM), for inactives: top-dose activity change, negative = inhibition, most hits filed as inhibitors; also: % is scaled to controls: 0 for no effect and ±100 for the full control effect; nearly all actives have a fitted effect of over 55% in size
#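 qHTS (up to 57 uM final) was run with 24 h compound exposure of reporter cells at 37 °C. Each well was multiplexed: SteadyGlo luminescence measured ATXN2-luciferase expression after a fluorogenic Gly-Phe-AFC viability readout (25 uM final).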
# TDP1 cell CPT = DT40-hTDP1 cell growth loss with CPT | chicken DT40 Tdp1-/-;hTDP1 cells + 20 nM CPT, ATP luminescence, 48 h | Potency, µM (doses to about 46.2 µM), without a hit: top-dose activity change, negative = growth inhibition, most hits filed as inhibitors | 420,000 tested, 12% active; also: % is scaled to controls: 0 for no effect and ±100 for the full control effect; nearly all actives have a fitted effect of over 55% in size
#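 Cell growth measured by CellTiter-Glo luminescence after a minimum 48 h, 37 C compound exposure with 20 nM CPT in Tdp1-knockout DT40 cells stably expressing hTDP1, seeded 400/well; qHTS titration format.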
# TGFb SMAD3 inh = inhibitors of TGF-b signaling; HepG2 CAGA-GFP TGF-b/SMAD3 reporter, GFP fluorescence, 18 h; TGF-beta stimulated, 500 pg/mL final; AID 588855; Potency, µM (doses to about 46.1 µM), for inactives: at the top dose activity, negative = inhibition, most hits filed as inhibitors; 410,000 tested, 1.2% active; also: % is scaled to controls: 0 for no effect and ±100 for the full control effect; nearly all actives have a fitted effect of over 65% in size
#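 Read-out: total well GFP (ex488/em500-530) summed from mean per-cell fluorescence. Cells: HEPG2 CAGA-GFP, 1% FBS DMEM, 18 h at 37 degrees C with 500 pg/mL final TGF-beta. Unstimulated wells served as the full-inhibition control; stimulated DMSO wells = 0%.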
# The depositor's hits bear a star; i = inactive; ? = inconclusive; nt = no result given; [ ] = another dose, or the depositor's remark. Calls follow the shape of the dose curve; as a rule, active = well fitted curve in the direction sought with a large enough effect; inconclusive = small, poorly fitted or top-dose-only effect, or another doubt; inactive = no such curve, though single readings can be large; an effect the other way counts as inactive or inconclusive. Potency is read from the fitted curve at half-maximal effect.
SMILES,TDP1 cell noCPT,HepG2 tox,S2 tox,ATXN2 expr inh,TDP1 cell CPT,TGFb SMAD3 inh
O=C(COC(=O)c1nc(Cl)ccc1Cl)NCCc1ccccc1,-8%,-1%,i,-5%,-21%,-3%
C/C(CC(=O)Nc1cc(C)cc(C)c1)=N\NC(=O)c1ccccn1,-16%,-3%,i,12%,0%,12%
CN(CC(=O)Nc1cccc(F)c1)C(=O)CN1c2cccc3cccc(c23)S1(=O)=O,-10%,-23%,i,3%,-13%,5%
CCn1c2ccccc2c2cc(NC(=O)C3CCN(S(=O)(=O)c4cccs4)CC3)ccc21,21µM*,1%,i,-3%,16µM*,8%
FC(F)(F)c1nc2nccnc2[nH]1,?,9%,i,nt,-13%,6%
CC(CCO)Nc1nc2c(c(=O)n(C)c(=O)n2C)n1Cc1cccc(Br)c1 (stereo not given),21µM*,4%,i,12%,12µM*,-2%
COc1ccc(CCNC(=O)CN2CCN(c3ccccc3Cl)CC2)cc1,?,-34%,i,-6%,-22%,?
O=C(COc1ccc(F)c(Cl)c1)Nc1ccc(N2CCOCC2)cc1,?,19%,i,-13%,16µM*,5%
CC[C@@H]1Cc2[nH][nH]c(=O)c2[C@H](CC(C)C)O1,-14%,nt,?,11%,-5%,nt
COc1ccc(Cl)cc1CC1(C)C(=O)Nc2c(Cl)cccc21 (stereo not given),23µM*,-9%,i,-20%,?,?
CCOc1ccc2nc(C)cc(Nc3cccc([N+](=O)[O-])c3)c2c1,12µM*,-101%,nt,28µM*,3.3µM*,?
CC(C)(C)n1nnnc1C(c1ccncc1)N(Cc1ccccc1)Cc1ccco1 (stereo not given),23µM*,-8%,i,2%,?,0%
Cc1cccc(OCc2nnc(SCC(=O)N3c4ccccc4CCc4ccccc43)o2)c1,?,-1%,i,-17%,?,-17%
COc1ccc(Oc2c(Cl)cnn(-c3ccc(F)cc3)c2=O)cc1,?,15%,i,-22%,?,7%
Cc1ccc(-c2nn(-c3ccccc3)cc2/C=C/C(=O)OCC(=O)NC2CC2)o1,?,-22%,?,-2%[11.3 µM],21µM*,-2%
Cn1nccc1C(=O)Nc1ccn(C23CC4CC(CC(C4)C2)C3)n1,15µM*,7%,i,19%,21µM*,2%
CCCCNCC#CCOc1cc(C)ccc1C(C)C,?,-7%,?,nt,?,-12%
CCN(CC)S(=O)(=O)c1ccc2c(c1)c(=O)c(C(=O)NCc1ccc(Cl)cc1)cn2C,9.2µM*,-5%,i,-1%,10µM*,?
Cc1ccc(OCC(=O)Nc2ccc(C(=O)OCc3cc(=O)n4c(C)csc4n3)cc2)cc1,?,-16%,nt,nt,?,-3%
COc1ccc(-c2nnc(-c3cccnc3)o2)cc1OC,?,2%,i,29%,12µM*,-10%
CNc1nc(NCCOc2ccccc2Cl)c2sccc2n1,9.2µM*,-24%,i,-8%,9.2µM*,?
Cc1oc2ccc(O)c(CN3CCCCCC3)c2c1C(=O)Nc1cccc(C(F)(F)F)c1,5.2µM*,13µM*,nt,nt,3.7µM*,?
CCCOc1ccc2ccccc2c1/C=N/n1c(C)nnc1-n1nc(C)cc1C,3.3µM*,-38%,?,-7%,3.3µM*,?
O=C(O/N=C\c1ccc(N2CCCCC2)c([N+](=O)[O-])c1)c1c(F)cccc1F,?,1%,?,5%,?,12%
O=C(Nc1ccc(F)cc1F)N1CCc2c(sc3c2CCCC3)C1c1ccc(F)cc1 (stereo not given),18µM*,-27%,i,-4%,?,-4%
SMILES,TDP1 cell noCPT,HepG2 tox,S2 tox,ATXN2 expr inh,TDP1 cell CPT,TGFb SMAD3 inh
COc1ccc(C2=CCCCCC2)c(OC)c1OC,?,0%,i,-6%,?,-11%
CC(C)c1ccc(S(=O)(=O)NCc2ccc3c(c2)CCN3C(=O)c2ccccc2)cc1,15µM*,-11%,nt,nt,23µM*,?
CC1C(=O)NN=C1C(=O)N/N=C\C(Br)=C\c1ccccc1 (stereo not given),15µM*,-6%,i,-21%,6.5µM*,7%
OCC1OC(n2cnc3ncccc32)C(O)C1O (stereo not given),6.5µM*,-31%,i,-12%,7.3µM*,?
COc1cccc(OC)c1C(=O)N=c1sc2cc(S(C)(=O)=O)ccc2n1C,-18%,-4%,?,-20%,-10%,2%
CCCCn1c(N)c(N(C(=O)CSc2nnc(C)n2-c2ccccc2)C2CCCC2)c(=O)[nH]c1=O,14%,0%,i,6%,-10%,-13%
CCOc1ccc(NC(=O)Cn2cc(C(=O)c3ccc(C)c(C)c3)c(=O)c3cc(OC)c(OC)cc32)cc1,-1%,-12%,i,-1%,-12%,4%
Cc1ccc(Sc2c([N+](=O)[O-])ncn2C)cc1,?,-28%,i,-1%,21µM*,-1%
Cc1csc(=O)n1CCC(=O)OCC(=O)c1c(N)n(C)c(=O)n(C)c1=O,1%,4%,?,3%,-15%,0%
C[C@@H]1CCC2[C@@H](C)[C@@H](O)O[C@@H]3O[C@@]4(C)CC[C@@H]1[C@@]23OO4 (stereo not given in full),0.094µM*,nt,nt,nt,0.041µM*,nt
c1ccc(COc2cccc(-c3cc4nc(NCCCn5ccnc5)ccn4n3)c2)cc1,15µM*,-43%,?,?,?,?
CCc1cccc(NS(=O)(=O)c2ccc3c(c2)n(C)c(=O)n3C)c1,9.2µM*,-24%,i,-20%,10µM*,-9%
Nc1sc(-c2ccccc2)cc1C(=O)NCCN1CCOCC1,?,nt,nt,nt,-8%,nt
